An excerpt weighted towards active compounds, which were near 2.1% of everything screened.
ROMK mod: modulates human ROMK potassium channel activity; B-score at 10 µM; AID 1918; hit rate 2% among 130,000; Tet-inducible ROMK, thallium flux fluorescence; actives lie on both sides;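 active = signal ratio slope over the read window, or its plate-corrected B-score, at least 3 SD from the plate mean, either direction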;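 note: B-score of the F/F0 ratio slope over 7 to 12 s after thallium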
Target sequence (P48048 whole entry, looked up): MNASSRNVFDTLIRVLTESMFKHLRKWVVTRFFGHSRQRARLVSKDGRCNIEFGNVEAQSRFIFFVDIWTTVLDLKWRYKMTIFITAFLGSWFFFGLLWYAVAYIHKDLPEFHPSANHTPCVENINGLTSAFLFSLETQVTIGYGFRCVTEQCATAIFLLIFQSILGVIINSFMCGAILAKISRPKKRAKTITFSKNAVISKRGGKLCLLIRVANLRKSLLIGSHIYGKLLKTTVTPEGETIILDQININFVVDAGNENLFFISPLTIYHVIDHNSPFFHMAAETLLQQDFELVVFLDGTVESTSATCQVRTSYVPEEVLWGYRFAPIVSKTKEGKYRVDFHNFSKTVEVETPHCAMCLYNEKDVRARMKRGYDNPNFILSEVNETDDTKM
Arbovirus anti: blocks arbovirus infection. arbovirus infection cell-based antiviral screen. inhibition, % at 10 µM. hit rate 0.37% among 200,000. AID 1251; in the data active = inhibition above about 30%
Calpain2 inh: inhibitors of pig calpain II. hit rate 0.37% among 220,000. inhibition, % at 16 µM. purified calpain II, fluorogenic peptide substrate, 30 min;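 active = inhibition above about 50%, limit read from the data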
HMGR II inh: E. faecalis class II HMG-CoA reductase inhibition. inhibition, % at 10 µM. purified E. faecalis HMGR, NADPH absorbance 340 nm kinetic. hit rate 0.41% among 190,000;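 active = inhibition above a set limit, the median over all tested compounds plus 3 SD, cut at about 9.5% in these data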;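 note: enzyme runs in reverse so mevalonate oxidation gives rising NADPH absorbance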
HSV augment: HSV replication enhancement | HSV replication augmentation in cells, fold increase | maximum fold increase | hit rate 0.005% among 220,000 | AID 1956; in the data active = maximum fold increase above about 1.5; tested in PC3 cells
Each line names hits and unclear results; the compound was inactive in the other large screens.

O=c1[nH]c(SCc2nc3c(cnn3-c3ccccc3)c(=O)[nH]2)nc2ccccc12	none
Cc1cc([N+](=O)[O-])ccc1NC(=O)c1cncc(Br)c1	none
Cc1noc(C)c1COC(=O)CNC(=O)c1cccc(F)c1	Calpain2 inh 59.5
O=C1NN=C(c2ccc(Cl)cc2)CC1c1cccc(Br)c1 (configuration not stated)	Calpain2 inh 53.9
CCOC(=O)/C(C#N)=C1/C(=O)N(Cc2ccccc2)c2ccccc21	HMGR II inh 14.6
CN1CCN(Cn2cc(/C=C/C(=O)c3ccccc3)c3ccccc32)CC1	none
COCCNC(=O)/C(C#N)=C/c1ccc(C(=O)O)cc1	none
CN1C(=S)N(c2cccnc2)C(=O)/C1=C\c1ccc(C(C)(C)C)cc1	none
CC(C)c1onc(C(=O)Nc2cccc(Cl)c2)c1[N+](=O)[O-]	Calpain2 inh 84
Cc1cc(C)c2c(c1)/C(=c1/sc3n(c1=O)CN(c1ccccc1)CN=3)C(=O)N2	none (no result: Arbovirus anti, HMGR II inh)
CCOCCCNC(=O)c1ccccc1Br	none (no result: ROMK mod)
CC(NCCN(C)C)C(=O)C12CC3CC(CC(C3)C1)C2 (configuration not stated)	none (no result: ROMK mod, Arbovirus anti, HMGR II inh)
CCc1ccc(-n2c(=O)c3c(C)c(C)sc3n(CC(=O)NCC3CCCO3)c2=O)cc1 (configuration not stated)	none
COc1cc(-c2[nH]ncc2CN2CCN(c3cccc(C)n3)CC2)cc(OC)c1OC	none (no result: ROMK mod, Arbovirus anti, HMGR II inh)
CCc1cc(C(=O)O)c(NC(=O)C(c2ccccc2)c2ccccc2)s1	Arbovirus anti 34.7
O=c1c(C(c2ccccc2)c2c(O)sc3ccccc3c2=O)c(O)sc2ccccc12	Calpain2 inh 51 (no result: ROMK mod, HSV augment)
Cn1c(NCc2ccco2)nc2c1c(=O)n(Cc1ccc(Br)cc1)c(=O)n2C	Calpain2 inh 71.0 (no result: ROMK mod)
CCOC(=O)C1=C(COc2ccc(F)cc2Cl)NC(=O)NC1c1cc(C)ccc1C (configuration not stated)	HMGR II inh 23.9 (no result: ROMK mod)
Cc1ccc(C2=NNC(=O)C(c3ccc(Cl)cc3)C2)cc1 (configuration not stated)	none
CS(=O)(=O)N(CC(O)Cn1c2ccccc2c2ccccc21)c1ccccc1 (configuration not stated)	Arbovirus anti 42.0 (no result: ROMK mod)
Cn1cnnc1SCC(=O)Nc1cccc(S(=O)(=O)N2CCOCC2)c1	none
COc1ccc2nc(SCCC(=O)O)cc(C)c2c1	none (no result: ROMK mod, Arbovirus anti, HMGR II inh)
CCOc1ccc2nc(NC(=O)Cn3[nH]c(=O)c4ccccc4c3=O)sc2c1	none (no result: ROMK mod, Arbovirus anti, HMGR II inh)
O=C(CSc1nnnn1-c1ccc2c(c1)OCCO2)OC1CCCCC1	Calpain2 inh 71.2 (no result: ROMK mod)
CCCOc1ccc(C2C(C(=O)c3ccco3)=C(O)C(=O)N2CCN2CCOCC2)cc1OC (configuration not stated)	none (no result: HSV augment)
CC(C)c1ccc(-c2noc(C3CCCN(C(=O)c4ccc(F)cc4F)C3)n2)cc1 (configuration not stated)	Calpain2 inh 77.1 (no result: ROMK mod)
Cc1ccc(-c2cc(C(F)F)n3ncc(C(=O)Nc4ccc(S(=O)(=O)Nc5ccccc5C)cc4)c3n2)cc1	HMGR II inh 10 (no result: ROMK mod)
CC(=O)Nc1nonc1NC(C)=O	none
Cc1ccc(O)c(-c2cc(C(F)(F)C(F)F)[nH]n2)c1	Arbovirus anti 34.3
O=C(c1ccc(Cn2c(=S)[nH]c3ccccc3c2=O)cc1)N1CCN(c2ccccn2)CC1	none
COc1ccc(OC)c(N(CC(=O)N2CCN(c3cc(Cl)ccc3C)CC2)S(C)(=O)=O)c1	Arbovirus anti 40.9, Calpain2 inh 57.2
CC(=O)N(Cc1ccccc1)Cc1cn(CCC#N)nc1-c1cccc([N+](=O)[O-])c1	none
COC(=O)c1c(N(S(C)(=O)=O)S(C)(=O)=O)sc2c1CCN(c1ncc(C(F)(F)F)cc1Cl)C2	Arbovirus anti 48.1 (no result: ROMK mod)
NC(=S)NNC(=O)c1cccc(Br)c1	HMGR II inh 16.9
CCN1CCN(c2cc(C)c3cc(NC(=S)NCc4cccs4)ccc3n2)CC1	Calpain2 inh 51.0
CC1CCN(S(=O)C23CC4CC(CC(C4)C2)C3)CC1 (configuration not stated)	Calpain2 inh 56.4
CCN1CCN(c2ccc(S(=O)(=O)N3CCCC3)cn2)CC1	none
O=C(CSc1nnnn1-c1ccccc1)CSc1nnnn1-c1ccccc1	Calpain2 inh 75.8 (no result: ROMK mod)
CCCCn1c(SCC(=O)N2CCC(C)CC2)nc2ccsc2c1=O	none (no result: ROMK mod)
CCOc1cccc(C(=O)Nc2ccccc2N2CCN(C(=O)C(C)C)CC2)c1	Arbovirus anti 34.9
ON/C=N/C(=S)Nc1ncc(C(F)(F)F)cc1Cl	HMGR II inh 18.1
O=C(C1CCN(C2CCN(CC3CC=CCC3)CC2)CC1)N1CCOCC1 (configuration not stated)	none
N#CC(Cc1ccccc1OC(F)F)c1nc2ccccc2[nH]1 (configuration not stated)	none
CNc1nc(C23CC4CC(CC(C4)C2)C3)cs1	none
COc1oc(-c2ccc(Cl)cc2)nc1C(F)(F)F	HMGR II inh 21.5 (no result: ROMK mod)
CC(C)Oc1ccc(-c2nn(-c3ccccc3)cc2/C=c2\sc3ncnn3c2=O)cc1	Arbovirus anti 33.8 (no result: ROMK mod, HSV augment)
CCOC(=O)N1CCN(C(=O)c2ccc(NS(C)(=O)=O)cc2)CC1	Calpain2 inh 50.3 (no result: ROMK mod)
COc1ccc(C(CNC(=O)c2cccc(N(C)C)c2)N2CCCC2)cc1 (configuration not stated)	none (no result: ROMK mod)
O=C(NC(=S)Nc1ccccn1)c1cccc([N+](=O)[O-])c1	none (no result: Arbovirus anti, HMGR II inh)
COc1ccc(N2CC(O)=C(c3nc4ccccc4s3)C2=N)cc1	none (no result: ROMK mod)
O=C1CC(c2ccccc2)Cc2nc(N3CCc4ccccc4C3)ncc21 (configuration not stated)	Calpain2 inh 54 (no result: ROMK mod)
O=C1c2ccccc2C(=O)N1CCCCSc1nnnn1-c1ccccc1	Calpain2 inh 54.0 (no result: ROMK mod)
Cc1cc(C)n(C(=O)COc2ccccc2C)n1	HMGR II inh 13.0
O=C(Cn1cnc2ccccc21)N1CCN(S(=O)(=O)c2ccccc2)CC1	none
Cc1ccccc1OCCSCc1nc2ccccc2[nH]1	Arbovirus anti 66
Cn1c(CSCc2ccc(F)cc2)nnc1SCC(=O)Nc1cccc(C(=O)O)c1	none (no result: ROMK mod, Arbovirus anti, HMGR II inh)
CC(=O)Nc1ccc(Oc2cncc(Cl)c2)nc1	none (no result: Arbovirus anti, HMGR II inh)
COc1ccc(-c2noc(CSc3nc(-c4ccccc4)cc(=O)[nH]3)n2)cc1OC	Arbovirus anti 52
Cc1ccc(NC(=O)Nc2ccc3c(c2)C(=O)OC3)cc1Cl	none (no result: Arbovirus anti, HMGR II inh)
Cn1c(N)c(C(=O)COC(=O)c2ncc(Cl)c(Cl)c2Cl)c(=O)n(C)c1=O	Calpain2 inh 61.9
CCCCNS(=O)(=O)c1ccc(NC(=O)C(Sc2ccccc2)c2ccccc2)cc1 (configuration not stated)	none
Cc1cc(=O)oc2cc(OCCCC[n+]3ccccc3)ccc12	none (no result: ROMK mod, Arbovirus anti, HMGR II inh)
CON/C=N/C(=S)Nc1ncc(C(F)(F)F)cc1Cl	ROMK mod 5.37
CCCCCC(=O)N1CCCCC1	none (no result: ROMK mod, Arbovirus anti, HMGR II inh)
CCOC(=O)CC1=NS(=O)(=O)c2ccccc2N1	Arbovirus anti 77.3 (no result: ROMK mod)
O=C(CCS(=O)(=O)c1cccs1)Nc1ccc(C(=O)NC2CCN(Cc3ccccc3)CC2)cc1	none
CCCCN(CC)CCCNC(=S)Nc1ccc2nc3n(c(=O)c2c1)CCCCC3	Calpain2 inh 64.8
CCn1c(=O)c2c(n3c(=S)[nH]nc13)-c1ccccc1CC21CCCCC1	none
CN(C)S(=O)(=O)Oc1cccc(C(=O)Nc2ccccc2Cl)c1	none (no result: ROMK mod)
Cc1ccc(NC(=O)Cc2cc(C(=O)O)c3ccccc3n2)c(C)c1	none
Cc1cccn2c(CN3CCNC(=O)CC3)c(C(=O)N(C)CCc3ccccc3)nc12	none
CCOC(=O)c1ccc2c(c1)NCc1cccc(OC)c1O2	none (no result: ROMK mod, Arbovirus anti, HMGR II inh)
O=C(NCc1cccs1)c1cccc(Nc2nc3ccc(Br)cc3[nH]2)c1	Calpain2 inh 55.2 (no result: ROMK mod)
Cc1cc(-c2csc3nc[nH]c(=S)c23)cc(C)c1C	ROMK mod 5.18
